Experimental data taken from PubChem BioAssay.
Active and inactive are the calls of the source.

Assays:
[1] = small molecules captured by biotinylated probe aFSTL3 – biochemical, small-molecule microarray, fluorescence 635/667, stem cell growth factor project, primary screen (AID 1064); conditions: higher = more signal;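 also: measures binding of the biotinylated anti-FSTL3 antibody to printed compounds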
[2] = binders from COS7 lysate, DM2A8 probe, primary screen, torsin A project, cell lysate, small-molecule microarray, fluorescence 635/667 (AID 1065); conditions: higher = more signal, COS7 lysate expressing mutant human TOR1A
[3] = small molecules captured by biotinylated probe aFGF2 – biochemical, small-molecule microarray, fluorescence 635/667, stem cell growth factor project, primary screen (AID 1067); conditions: higher = more signal;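 also: measures binding of biotinylated aFGF2 protein to printed compounds on slides; z-score merges feature fluorescence and signal-to-noise across triplicate slides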
[4] = small molecules captured by biotinylated probe aFGF10 – biochemical, small-molecule microarray, fluorescence 635/667, stem cell growth factor project, primary screen (AID 1071); conditions: higher = more signal;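 also: score merges 667 nm spot intensity and signal to noise from triplicate slides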
[5] = target: Neurogenic locus notch homolog protein 2 (Homo sapiens) (UniProt Q04721); assay: small molecules binding Notch2 protein – biochemical, small-molecule microarray, 635 nm fluorescence, stem cell growth factors, primary screen (AID 1073); conditions: higher = more signal
[6] = target: Pro-neuregulin-1, membrane-bound isoform (Homo sapiens) (UniProt Q02297); assay: small molecules binding neuregulin-1 protein – biochemical, small-molecule microarray, fluorescence 635/667, psychiatric disease protein project, primary screen (AID 1075); conditions: NRG1 binding, 635 nm fluorescence, higher = more signal;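 also: score combines 667 nm spot fluorescence with signal to noise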
[7] = tested on: Neuregulin-1 EGF-like domain; assay: small molecules binding NRG1 EGF domain – biochemical, small-molecule microarray, 635 nm fluorescence, primary screen (AID 1081); conditions: higher = more signal;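 also: binding of the protein to compounds printed on small-molecule microarray slides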
[8] = FRG1 expression reporter modulators in myotubes – cell-based, C2C12 myotubes, firefly/Renilla luciferase, luminescence, FRG1 inhibition for FSHD, primary screen (AID 1084); conditions: FRG1 promoter luciferase, higher = more signal, called active from +8 up or from −8 down
[9] = small molecules captured by biotinylated probe aFST – biochemical, small-molecule microarray, fluorescence 635/667, stem cell growth factor project, primary screen (AID 1086); conditions: higher = more signal;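 also: score merges 667 nm fluorescence with signal-to-noise of each printed compound spot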
[10] = binders of probe aHhip on microarray, primary screen, stem cell growth factor project, biochemical, small-molecule microarray, fluorescence 635/667 (AID 1087); conditions: higher = more signal;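 also: score merges spot fluorescence at 667nm with spot signal to noise ratio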

Pro-neuregulin-1, membrane-bound isoform (Homo sapiens), sequence (Q02297 whole entry, looked up, the tested form may be a part, canonical isoform): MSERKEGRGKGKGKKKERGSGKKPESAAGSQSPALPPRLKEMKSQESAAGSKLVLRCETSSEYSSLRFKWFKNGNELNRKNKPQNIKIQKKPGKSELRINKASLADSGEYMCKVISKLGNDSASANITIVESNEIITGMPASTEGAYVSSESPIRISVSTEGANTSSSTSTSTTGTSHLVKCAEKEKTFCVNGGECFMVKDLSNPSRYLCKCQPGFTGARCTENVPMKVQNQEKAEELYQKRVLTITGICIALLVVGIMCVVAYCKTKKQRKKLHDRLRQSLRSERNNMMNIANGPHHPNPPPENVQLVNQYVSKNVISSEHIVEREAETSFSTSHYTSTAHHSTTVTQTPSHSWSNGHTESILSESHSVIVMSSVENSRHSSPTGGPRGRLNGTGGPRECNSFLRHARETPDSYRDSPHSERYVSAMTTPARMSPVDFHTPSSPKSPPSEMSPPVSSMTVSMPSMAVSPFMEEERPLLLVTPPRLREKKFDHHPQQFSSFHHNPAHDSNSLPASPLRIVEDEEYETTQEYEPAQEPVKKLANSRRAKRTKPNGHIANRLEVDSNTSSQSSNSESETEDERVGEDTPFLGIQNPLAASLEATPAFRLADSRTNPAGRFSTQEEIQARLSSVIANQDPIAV
Neurogenic locus notch homolog protein 2 (Homo sapiens), sequence (Q04721 whole entry, looked up, canonical isoform): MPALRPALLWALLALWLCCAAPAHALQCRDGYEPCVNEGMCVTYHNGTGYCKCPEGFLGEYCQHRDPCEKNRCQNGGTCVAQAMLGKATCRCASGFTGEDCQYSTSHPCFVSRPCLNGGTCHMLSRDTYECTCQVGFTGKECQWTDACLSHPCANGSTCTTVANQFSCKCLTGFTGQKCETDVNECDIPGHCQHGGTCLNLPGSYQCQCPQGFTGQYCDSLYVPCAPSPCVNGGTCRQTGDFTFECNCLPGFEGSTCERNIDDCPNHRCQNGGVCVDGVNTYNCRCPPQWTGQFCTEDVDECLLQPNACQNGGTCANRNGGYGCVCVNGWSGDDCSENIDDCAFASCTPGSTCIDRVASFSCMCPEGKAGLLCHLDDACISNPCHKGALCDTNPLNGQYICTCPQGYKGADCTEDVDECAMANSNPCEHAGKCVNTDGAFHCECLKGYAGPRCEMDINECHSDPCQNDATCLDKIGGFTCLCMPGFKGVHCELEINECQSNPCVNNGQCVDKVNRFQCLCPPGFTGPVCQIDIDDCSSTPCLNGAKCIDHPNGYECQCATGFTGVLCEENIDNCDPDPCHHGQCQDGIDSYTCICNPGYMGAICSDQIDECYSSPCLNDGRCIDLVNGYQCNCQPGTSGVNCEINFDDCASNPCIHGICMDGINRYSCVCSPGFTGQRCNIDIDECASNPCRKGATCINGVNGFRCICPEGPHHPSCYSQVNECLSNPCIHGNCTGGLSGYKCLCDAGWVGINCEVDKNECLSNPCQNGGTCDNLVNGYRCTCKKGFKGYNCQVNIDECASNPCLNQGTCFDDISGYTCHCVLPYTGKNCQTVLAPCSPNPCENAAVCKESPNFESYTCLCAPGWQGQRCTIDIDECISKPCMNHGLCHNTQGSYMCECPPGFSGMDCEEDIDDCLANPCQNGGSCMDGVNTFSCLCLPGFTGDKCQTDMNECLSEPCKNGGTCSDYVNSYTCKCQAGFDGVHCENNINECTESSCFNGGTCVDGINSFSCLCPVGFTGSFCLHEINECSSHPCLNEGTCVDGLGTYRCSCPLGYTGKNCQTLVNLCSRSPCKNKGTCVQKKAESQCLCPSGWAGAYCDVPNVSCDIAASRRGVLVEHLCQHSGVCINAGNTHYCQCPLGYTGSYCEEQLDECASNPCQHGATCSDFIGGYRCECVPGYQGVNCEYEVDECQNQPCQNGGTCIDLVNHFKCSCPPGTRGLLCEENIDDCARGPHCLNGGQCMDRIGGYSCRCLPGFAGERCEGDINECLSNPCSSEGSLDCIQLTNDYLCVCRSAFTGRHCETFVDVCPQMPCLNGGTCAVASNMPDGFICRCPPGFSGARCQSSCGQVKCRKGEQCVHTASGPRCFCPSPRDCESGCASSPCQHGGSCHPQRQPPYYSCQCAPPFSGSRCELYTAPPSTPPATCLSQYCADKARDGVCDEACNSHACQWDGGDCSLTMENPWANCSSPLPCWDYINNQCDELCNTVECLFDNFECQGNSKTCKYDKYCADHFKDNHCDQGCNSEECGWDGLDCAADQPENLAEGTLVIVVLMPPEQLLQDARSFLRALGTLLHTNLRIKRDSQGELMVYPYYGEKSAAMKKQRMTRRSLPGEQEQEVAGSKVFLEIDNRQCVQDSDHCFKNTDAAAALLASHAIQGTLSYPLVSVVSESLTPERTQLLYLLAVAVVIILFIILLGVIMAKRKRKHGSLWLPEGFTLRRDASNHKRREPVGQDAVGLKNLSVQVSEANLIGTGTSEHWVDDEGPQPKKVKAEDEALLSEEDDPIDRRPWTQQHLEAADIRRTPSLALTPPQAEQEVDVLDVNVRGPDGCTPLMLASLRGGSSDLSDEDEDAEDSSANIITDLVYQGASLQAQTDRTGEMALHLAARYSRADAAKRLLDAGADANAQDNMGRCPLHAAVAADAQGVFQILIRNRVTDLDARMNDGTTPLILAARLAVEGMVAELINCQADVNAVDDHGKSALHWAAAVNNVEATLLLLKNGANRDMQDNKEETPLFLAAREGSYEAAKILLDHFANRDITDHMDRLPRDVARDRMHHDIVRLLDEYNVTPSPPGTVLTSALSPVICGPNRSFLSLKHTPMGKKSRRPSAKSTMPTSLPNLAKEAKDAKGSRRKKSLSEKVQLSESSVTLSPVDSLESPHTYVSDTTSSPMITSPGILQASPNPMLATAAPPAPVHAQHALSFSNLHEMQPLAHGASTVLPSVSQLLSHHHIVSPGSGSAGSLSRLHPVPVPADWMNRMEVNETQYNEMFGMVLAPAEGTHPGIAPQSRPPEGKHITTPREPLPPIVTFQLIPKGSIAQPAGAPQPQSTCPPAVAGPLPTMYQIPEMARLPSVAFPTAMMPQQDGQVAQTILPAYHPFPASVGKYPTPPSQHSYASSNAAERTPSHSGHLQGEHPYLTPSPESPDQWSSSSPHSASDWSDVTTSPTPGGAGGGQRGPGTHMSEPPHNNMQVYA

| Compound | composite z-score [1] | composite z-score [2] | composite z-score [3] | composite z-score [4] | composite z-score [5] | composite z-score [6] | composite z-score [7] | z-score [8] | composite z-score [9] | composite z-score [10] |
| --- | --- | --- | --- | --- | --- | --- | --- | --- | --- | --- |
| COc1ccc(COC(=O)NN=C2C[C@@H](O)[C@@H](O)[C@@H]3[C@@H]4C(=O)N(C5CCCCC5)C(=O)[C@@H]4CC[C@@H]23)cc1 | 0.848 | -0.132 | -0.0883 | -0.176 | -0.515 | -0.112 | -0.313 | 0.468 (inactive) | 1.34 | -0.48 |
| CC(C)[C@H](NC(=O)OC(C)(C)C)[C@@H](O)CC(=O)C(C)(C)C | -0.507 | 0.205 | 0.0103 | 0.209 | 0.541 | -0.144 | -0.295 | 0.46 (inactive) | 0.0986 | 0.107 |
| C=CC[C@@H]1C=C[C@H](ON=C(C)CCN2CCCCc3nc(C)c(C)cc32)[C@@H](CO)O1 | 0.407 | 1.57 | -0.0704 | 0.129 | 0.145 | 0.37 | 0.899 | 0.389 (inactive) | 0.238 | 0.0053 |
| CCOC(=O)NN=C1C[C@@H](O)[C@@H](O)[C@@H]2[C@@H]3C(=O)N(C[C@@H]4CCCO4)C(=O)[C@@H]3CC[C@H]12 | -0.548 | -0.274 | -0.0217 | 0.217 | 0.701 | 0.203 | 0.34 | 0.577 (inactive) | -0.0482 | -0.143 |
| COc1ccc(COC(=O)NN=C2C[C@@H](O)[C@@H](O)[C@@H]3[C@@H]4C(=O)N([C@@H](C)c5ccccc5)C(=O)[C@@H]4CC[C@H]23)cc1 | 1.87 | 0.287 | -0.0614 | -0.129 | -0.249 | -0.413 | -0.592 | -0.797 (inactive) | 0.951 | -0.226 |
| CCN1C(=O)[C@H]2[C@H]3[C@H](O)[C@H](O)CC(=NO[C@@H]4O[C@H](COC(C)=O)[C@@H](OC(C)=O)[C@H](OC(C)=O)[C@H]4OC(C)=O)[C@@H]3CC[C@H]2C1=O | -0.665 | 0.588 | -0.0319 | 0.794 | 0.948 | 0.357 | 1 | 0.186 (inactive) | 0.054 | -0.0994 |
| CCC1=NOC(CCC2CC(OC(=O)NCc3cccc4c3OCO4)CC3(CCCC(COC(=O)NCCc4ccc(Cl)cc4)O3)O2)C1 (stereo not given) | -0.281 | 0.0253 | 0.0388 | 0.88 | 0.0241 | 1.44 | 1.12 | 1.24 (inactive) | -0.0353 | -0.0994 |
| CC(C)[C@@H](OCc1ccccc1)[C@H](C)C=NOC[C@@H](O)[C@H]1O[C@@H]2OC(C)(C)O[C@@H]2[C@H]1O | -0.365 | 0.116 | -0.198 | 0.492 | 0.25 | 0.125 | 0.361 | 0.417 (inactive) | 0.307 | -0.0645 |
| CCN1C(=O)[C@H]2[C@H]3[C@H](O)[C@H](O)CC(=NNC(=O)OCc4ccccc4)[C@H]3CC[C@H]2C1=O | 0.307 | 0.447 | 0.0572 | -0.0005 | -0.0049 | -0.117 | -0.696 | -0.209 (inactive) | 0.313 | -0.13 |
| C#CCCCON=C1[C@H]2CCn3c(=O)n([C@@H](CC)c4ccccc4)c(=O)n3[C@H]2[C@H](O)[C@@H]2O[C@H]12 | -0.409 | 0.152 | 0.0047 | 0.353 | 0.148 | 0.24 | 0.322 | 0.456 (inactive) | -0.0356 | -0.261 |
| CCCCOC(OCCCC)C(O)CSc1ccc2ccccc2c1 (stereo not given) | -0.283 | 0.61 | -0.0599 | 0.291 | 0.525 | -0.213 | 0.461 | -1.52 (inactive) | 0.105 | 0.157 |
| CC(C)CON=C1[C@H]2CCn3c(=O)n(C)c(=O)n3[C@H]2[C@H](O)[C@@H]2O[C@H]12 | -0.553 | -0.0908 | -0.136 | 0.469 | 0.493 | 0.288 | 0.157 | -0.0014 (inactive) | -0.0694 | 0.0505 |
| COc1cccc([C@H](O)Cn2cc(-c3ccc(CON=C(C)C)cc3)nn2)c1 | -0.131 | 0.173 | -0.0138 | 0.0967 | -0.193 | -0.486 | 0.0451 | -0.291 (inactive) | 0.0775 | -0.185 |
| CON=C[C@@H](OC)[C@H](C)C=CCC(=O)OC | -0.447 | 0.0818 | -0.191 | 0.172 | -0.0904 | -0.513 | -0.499 | -0.0681 (inactive) | 0.272 | 0.0401 |
| CC[C@@H](c1ccccc1)n1c(=O)n2n(c1=O)[C@H]1[C@H](O)[C@@H]3O[C@@H]3C(=NOCc3ccccc3)[C@H]1CC2 | 0.83 | 0.374 | -0.172 | 0.0913 | 0.57 | 0.834 | 0.504 | 2.67 (inactive) | -0.0575 | -0.13 |
| CC1(C)O[C@H]2O[C@H]([C@H](O)CON=C3[C@H]4CCn5c(=O)n(-c6ccccc6)c(=O)n5[C@H]4[C@H](O)[C@@H]4O[C@H]34)[C@H](O)[C@H]2O1 | -0.278 | 0.0391 | -0.154 | 0.157 | 0.0872 | 0.762 | -0.431 | -0.027 (inactive) | -0.081 | -0.0994 |

| Compound | composite z-score [1] | composite z-score [2] | composite z-score [3] | composite z-score [4] | composite z-score [5] | composite z-score [6] | composite z-score [7] | z-score [8] | composite z-score [9] | composite z-score [10] |
| --- | --- | --- | --- | --- | --- | --- | --- | --- | --- | --- |
| COC(=O)[C@H](C)NC(=O)CCC1CC(OC(=O)NCCc2ccc(F)cc2)CC2(CCCC(COC(=O)NCCOc3ccccc3)O2)O1 (stereo not given in full) | -0.443 | 0.269 | -0.0392 | 0.532 | 1.34 | 0.672 | 0.933 | 0.907 (inactive) | 0.238 | -0.173 |
| COc1ccc(COC(=O)NN=C2C[C@@H](O)[C@@H](O)[C@@H]3[C@@H]4C(=O)N(Cc5ccccc5)C(=O)[C@@H]4CC[C@@H]23)cc1 | -0.512 | -0.0209 | -0.0286 | 0.291 | 0.383 | -0.271 | -0.214 | 0.364 (inactive) | 0.268 | 0.0183 |
| CO[C@@H]1COC(=O)[C@@H]2CCCN2C(=O)[C@@H](C)COC(=O)CCC[C@H]1C | -0.468 | 0.352 | -0.0836 | 0.367 | 0.997 | -0.0887 | 1.19 | -0.343 (inactive) | -0.288 | -0.0645 |
| CO[C@@H]1C=CCC(=O)N[C@@H](C)C(=O)OC[C@@H](NS(=O)(=O)c2ccc(C)cc2)[C@H](C)C=CCC(=O)OC[C@H]1C | -0.296 | 0.43 | -0.238 | 0.199 | -0.765 | -0.589 | -0.919 | -1.04 (inactive) | -0.0849 | 0.21 |
| O=C1[C@H]2[C@H]3[C@H](O)[C@H](O)CC(=NOC[C@@H](O)COCc4ccco4)[C@@H]3CC[C@H]2C(=O)N1C1CCCCC1 | -0.679 | 2.04 | -0.16 | -0.357 | 0.0224 | -0.459 | 1.2 | 0.219 (inactive) | -0.045 | 0.235 |
| COc1ccc(O[C@H]2C=C[C@@H](c3ccccc3)O[C@@H]2CO)cc1 | -0.176 | -0.15 | -0.121 | 0.291 | -0.359 | -0.224 | -0.134 | 0.403 (inactive) | -0.221 | 0.0458 |
| C#CCCCON=C1C[C@@H](O)[C@@H](O)[C@@H]2[C@@H]3C(=O)N(CC)C(=O)[C@@H]3CC[C@H]12 | -0.281 | 0.368 | -0.0885 | 0.236 | 0.03 | 1.16 | 0.528 | -0.234 (inactive) | 0.0594 | -0.128 |
| C[C@H]1CC[C@@H](C(=O)O)N[C@@H]1c1cccc(N2CCCC2=O)c1 | -0.304 | 0.141 | -0.145 | 0.22 | 0.408 | -0.153 | 0.17 | 0.304 (inactive) | 0.149 | 0.107 |
| CO[C@@H](C1CCCCC1)[C@@H](C)[C@H](OCc1cccc(Br)c1)[C@@H](C)CO | -0.284 | -0.0003 | -0.0909 | 0.179 | -0.0552 | -0.194 | -0.511 | 2.57 (inactive) | 0.306 | -0.0173 |
| O=C1CCCC=C1C(O)C1CCCCC1 (stereo not given) | -0.53 | 0.835 | -0.141 | 0.191 | -0.0306 | -0.594 | -0.593 | 0.0424 (inactive) | -0.0962 | 0.0373 |
| C=CC[C@@H]1C=C[C@H](ON=CC[C@@H]2C=C[C@H](OC(C)=O)[C@@H](COC(C)=O)O2)[C@@H](CO)O1 | -0.256 | 0.52 | -0.0864 | 0.75 | 1.12 | 1.06 | 1.11 | 0.411 (inactive) | 1.06 | -0.314 |
| COCOc1ccc(Br)cc1C(=O)C=Cc1ccc2c(c1)OCO2 | -0.289 | 0.738 | -0.0878 | 0.313 | 0.315 | -0.302 | -0.645 | -2.06 (inactive) | 0.13 | -0.226 |
| C#CCCCON=C1C[C@@H](O)[C@@H](O)[C@@H]2[C@@H]3C(=O)N(C[C@@H]4CCCO4)C(=O)[C@@H]3CC[C@H]12 | -0.444 | 0.368 | -0.168 | 0.188 | 0.53 | 0.43 | 0.475 | 0.164 (inactive) | 0.0653 | -0.353 |
| COC(=O)[C@@H]1CC[C@H](C)[C@@H](c2ccc(Br)cc2)N1C(=O)C(F)(F)F | -0.23 | -0.214 | -0.108 | -0.148 | -0.232 | -0.493 | -0.677 | -0.589 (inactive) | -0.249 | -0.412 |
| CON=C(C)CCN1CCc2nc(-c3ccccc3)c(-c3ccccc3)cc2C1 | -0.262 | -0.052 | -0.128 | -0.149 | 0.195 | 0.387 | -0.961 | 0.953 (inactive) | 0.0046 | -0.201 |
| C[C@@H]1CC[C@H]2C(=O)O[C@@H](COc3ccc(C(C)(C)C)cc3)CN2[C@H]1c1ccc(Br)cc1 | -0.348 | 0.0745 | -0.103 | 0.085 | -0.0477 | 0.101 | -0.4 | 0.732 (inactive) | 0.153 | -0.16 |
